The target in assay [1] is Tyrosine-protein kinase SYK (Homo sapiens) (UniProt P43405). To be noted: at 1 µM.
Assay [2] has as its target T1, Tyrosine-protein kinase Tec (Homo sapiens) (UniProt P42680).
T1 sequence (whole entry): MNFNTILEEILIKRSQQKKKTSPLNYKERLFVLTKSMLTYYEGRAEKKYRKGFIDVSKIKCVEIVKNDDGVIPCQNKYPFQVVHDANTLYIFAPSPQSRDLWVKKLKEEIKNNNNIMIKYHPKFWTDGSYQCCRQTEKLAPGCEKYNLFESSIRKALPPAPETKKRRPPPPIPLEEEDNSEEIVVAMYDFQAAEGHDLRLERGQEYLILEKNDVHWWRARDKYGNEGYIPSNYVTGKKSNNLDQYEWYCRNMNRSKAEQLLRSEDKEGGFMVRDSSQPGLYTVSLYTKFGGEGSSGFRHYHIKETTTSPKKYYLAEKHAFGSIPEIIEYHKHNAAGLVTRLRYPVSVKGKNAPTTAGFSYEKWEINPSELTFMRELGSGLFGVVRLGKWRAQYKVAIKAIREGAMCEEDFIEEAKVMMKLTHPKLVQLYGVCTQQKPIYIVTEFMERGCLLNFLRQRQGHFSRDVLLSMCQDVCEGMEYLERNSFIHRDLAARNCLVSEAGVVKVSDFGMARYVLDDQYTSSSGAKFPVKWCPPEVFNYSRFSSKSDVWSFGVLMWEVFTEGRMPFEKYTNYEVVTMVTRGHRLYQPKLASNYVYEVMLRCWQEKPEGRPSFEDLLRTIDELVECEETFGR
To be noted: at 0.1 µM.

The target of assay [3] is T1, Tyrosine-protein kinase Tec (Homo sapiens). To be noted: at 1 µM.
The target of assay [4] is Angiopoietin-1 receptor (Homo sapiens) (UniProt Q02763). To be noted: at 0.1 µM.
Chain of Angiopoietin-1 receptor (Homo sapiens) (Q02763 whole entry): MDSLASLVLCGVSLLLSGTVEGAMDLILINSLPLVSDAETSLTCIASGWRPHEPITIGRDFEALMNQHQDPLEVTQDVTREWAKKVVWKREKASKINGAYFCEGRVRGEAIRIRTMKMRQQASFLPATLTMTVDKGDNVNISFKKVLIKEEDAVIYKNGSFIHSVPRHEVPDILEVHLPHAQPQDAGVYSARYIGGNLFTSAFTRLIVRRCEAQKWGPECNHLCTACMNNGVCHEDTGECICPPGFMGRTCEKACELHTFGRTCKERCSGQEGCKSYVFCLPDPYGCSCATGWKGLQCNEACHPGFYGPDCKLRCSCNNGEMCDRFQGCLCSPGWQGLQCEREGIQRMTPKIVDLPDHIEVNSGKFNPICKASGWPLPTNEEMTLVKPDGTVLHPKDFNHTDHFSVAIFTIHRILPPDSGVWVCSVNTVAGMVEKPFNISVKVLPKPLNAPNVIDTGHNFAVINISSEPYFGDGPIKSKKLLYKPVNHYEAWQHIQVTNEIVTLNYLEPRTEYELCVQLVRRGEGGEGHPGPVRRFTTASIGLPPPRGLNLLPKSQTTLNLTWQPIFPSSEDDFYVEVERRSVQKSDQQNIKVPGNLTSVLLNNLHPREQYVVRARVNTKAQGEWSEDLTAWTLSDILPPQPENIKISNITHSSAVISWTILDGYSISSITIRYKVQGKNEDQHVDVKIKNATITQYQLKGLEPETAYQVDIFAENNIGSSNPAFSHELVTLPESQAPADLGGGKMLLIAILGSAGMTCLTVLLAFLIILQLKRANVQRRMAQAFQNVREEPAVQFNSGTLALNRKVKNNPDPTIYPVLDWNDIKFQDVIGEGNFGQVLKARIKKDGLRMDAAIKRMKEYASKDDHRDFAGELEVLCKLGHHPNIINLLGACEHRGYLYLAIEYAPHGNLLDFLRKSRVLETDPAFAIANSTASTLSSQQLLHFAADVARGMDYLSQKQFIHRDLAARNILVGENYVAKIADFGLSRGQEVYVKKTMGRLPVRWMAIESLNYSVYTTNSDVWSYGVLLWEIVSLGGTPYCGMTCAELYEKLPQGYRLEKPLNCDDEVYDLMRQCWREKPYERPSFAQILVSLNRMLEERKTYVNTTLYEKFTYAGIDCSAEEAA
Assay [5] has the same target. To be noted: at 1 µM.
In assay [6] the target is T2, Non-receptor tyrosine-protein kinase TNK1 (Homo sapiens) (UniProt Q13470).
T2 sequence (whole entry): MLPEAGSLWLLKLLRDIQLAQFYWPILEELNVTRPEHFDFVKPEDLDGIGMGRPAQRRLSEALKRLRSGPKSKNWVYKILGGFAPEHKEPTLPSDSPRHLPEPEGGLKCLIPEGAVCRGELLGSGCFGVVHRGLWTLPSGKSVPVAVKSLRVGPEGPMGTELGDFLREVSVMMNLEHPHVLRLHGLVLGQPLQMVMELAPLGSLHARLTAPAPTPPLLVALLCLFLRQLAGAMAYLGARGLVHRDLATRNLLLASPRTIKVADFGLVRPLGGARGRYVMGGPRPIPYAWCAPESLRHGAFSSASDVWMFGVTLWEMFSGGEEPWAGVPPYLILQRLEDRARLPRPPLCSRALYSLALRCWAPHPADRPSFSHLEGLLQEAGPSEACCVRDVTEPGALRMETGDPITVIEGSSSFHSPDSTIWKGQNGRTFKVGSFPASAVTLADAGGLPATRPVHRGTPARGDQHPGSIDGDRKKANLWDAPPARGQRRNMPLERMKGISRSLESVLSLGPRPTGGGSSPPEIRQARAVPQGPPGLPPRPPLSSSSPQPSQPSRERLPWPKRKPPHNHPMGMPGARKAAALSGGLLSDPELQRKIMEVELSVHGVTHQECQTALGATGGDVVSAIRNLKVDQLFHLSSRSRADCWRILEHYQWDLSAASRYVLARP
The settings on record: at 0.1 µM.

Assay [7] has as its target T2, Non-receptor tyrosine-protein kinase TNK1 (Homo sapiens). The settings on record: at 1 µM.
Assay [8] addresses Activated CDC42 kinase 1 (Homo sapiens) (UniProt Q07912). To be noted: at 0.1 µM.
Assay [9] has the same target. To be noted: at 1 µM.
For assay [10], the target named is High affinity nerve growth factor receptor (Homo sapiens) (UniProt P04629). To be noted: at 0.1 µM.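 Further: each value is a mean of replicate percent inhibition readings against TRKA kinase.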
Chain of High affinity nerve growth factor receptor (Homo sapiens) (P04629 33-796 limits assumed): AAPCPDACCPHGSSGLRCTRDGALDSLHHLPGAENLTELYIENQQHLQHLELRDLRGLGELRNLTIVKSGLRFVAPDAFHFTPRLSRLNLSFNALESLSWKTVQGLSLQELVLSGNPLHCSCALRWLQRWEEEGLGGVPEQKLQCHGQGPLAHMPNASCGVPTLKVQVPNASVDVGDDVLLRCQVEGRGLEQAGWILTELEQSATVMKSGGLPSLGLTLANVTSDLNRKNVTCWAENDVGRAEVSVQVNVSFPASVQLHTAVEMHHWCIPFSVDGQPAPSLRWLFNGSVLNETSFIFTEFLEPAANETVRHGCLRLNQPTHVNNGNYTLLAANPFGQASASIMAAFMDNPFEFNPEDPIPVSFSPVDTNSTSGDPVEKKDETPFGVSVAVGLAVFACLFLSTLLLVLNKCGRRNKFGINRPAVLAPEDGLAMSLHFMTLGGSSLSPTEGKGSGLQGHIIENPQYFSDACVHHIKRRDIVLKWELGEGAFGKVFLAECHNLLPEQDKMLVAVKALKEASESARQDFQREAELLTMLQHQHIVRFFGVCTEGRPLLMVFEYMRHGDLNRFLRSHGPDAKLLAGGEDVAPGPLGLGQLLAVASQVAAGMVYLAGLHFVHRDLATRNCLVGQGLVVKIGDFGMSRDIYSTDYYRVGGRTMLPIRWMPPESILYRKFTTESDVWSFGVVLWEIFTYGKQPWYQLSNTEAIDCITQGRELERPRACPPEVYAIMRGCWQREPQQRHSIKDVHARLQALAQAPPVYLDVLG

The values below come from ChEMBL document CHEMBL1961873, “Compounds: GSK PKIS; Assays: Nanosyn kinase panel” (2012).

What is called inhibition is the drop in the measured response relative to a control, in per cent.

Each structure is given as a SMILES string.

Chain of Activated CDC42 kinase 1 (Homo sapiens) (Q07912 whole entry, looked up): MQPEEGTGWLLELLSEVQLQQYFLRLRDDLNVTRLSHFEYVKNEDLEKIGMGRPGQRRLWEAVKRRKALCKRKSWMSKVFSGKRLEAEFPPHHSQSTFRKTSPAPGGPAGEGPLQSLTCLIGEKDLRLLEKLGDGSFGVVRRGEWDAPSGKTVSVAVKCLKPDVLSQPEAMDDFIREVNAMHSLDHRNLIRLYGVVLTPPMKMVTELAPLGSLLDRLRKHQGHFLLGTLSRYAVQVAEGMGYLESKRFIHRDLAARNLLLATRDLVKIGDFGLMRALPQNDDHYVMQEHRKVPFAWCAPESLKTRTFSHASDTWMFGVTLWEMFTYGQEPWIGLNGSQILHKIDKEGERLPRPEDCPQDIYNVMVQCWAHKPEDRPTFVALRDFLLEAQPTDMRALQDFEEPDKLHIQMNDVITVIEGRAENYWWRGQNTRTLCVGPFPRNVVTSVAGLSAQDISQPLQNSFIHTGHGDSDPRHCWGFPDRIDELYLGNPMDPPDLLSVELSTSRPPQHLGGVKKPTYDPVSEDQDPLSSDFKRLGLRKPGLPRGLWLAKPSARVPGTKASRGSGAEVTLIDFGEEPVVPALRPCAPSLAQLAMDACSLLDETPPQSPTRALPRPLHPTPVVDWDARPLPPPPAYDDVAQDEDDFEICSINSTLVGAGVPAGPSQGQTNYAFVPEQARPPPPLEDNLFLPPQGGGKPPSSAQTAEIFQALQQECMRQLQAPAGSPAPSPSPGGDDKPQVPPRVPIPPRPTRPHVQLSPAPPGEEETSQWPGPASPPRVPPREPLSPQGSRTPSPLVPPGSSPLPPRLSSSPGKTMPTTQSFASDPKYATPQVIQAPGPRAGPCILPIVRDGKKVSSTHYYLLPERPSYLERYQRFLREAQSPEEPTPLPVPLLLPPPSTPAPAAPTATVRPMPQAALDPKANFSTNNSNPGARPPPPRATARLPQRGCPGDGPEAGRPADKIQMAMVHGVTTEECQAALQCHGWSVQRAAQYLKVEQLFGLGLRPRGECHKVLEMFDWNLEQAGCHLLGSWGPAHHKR

Take `c1cc(-c2cnn3nc(N4CCOCC4)ccc23)nc(NC2CC2)n1`: the inhibition in [1] was -2.21%; in assay [2], 5.06%; in assay [3] it was 8.36%; in assay [4] it was 0.4%; in [5], 5.76%; in assay [6] it was 4.07%. Further, the inhibition in assay [7] was 17.8%; in assay [8] it was 1.19%; in assay [9], 0.94%; in assay [10], 4.16%.

On to `O=C(O[C@H]1CN[C@H](C#Cc2cc3ncnc(Nc4ccc(Cc5ccccc5)cc4)c3s2)C1)N1CCOCC1`, for which the inhibition in assay [1] was -3.86%; in assay [2], -0.07%; in assay [3], 4.05%; in assay [4], -0.43%; in assay [5], 2.3%; in [6], 0.66%. Further, the inhibition in [7] turned out to be 5.45%; in assay [8], 0.74%; in [9], 0.96%; in [10], 1.4%.

In the case of `Fc1ccc(-c2cc(-c3c[nH]nc3-c3ccccn3)ccn2)cc1`, the inhibition in assay [1] is -0.94%; in assay [2] it was 3.71%; in assay [3], 3.67%; in assay [4], 2.32%; in assay [5], 2.49%; in assay [6] it was 3.71%. The inhibition was found to be 17.8% in assay [7], 2.51% in assay [8], 1.26% in assay [9] and 2.16% in assay [10].

As to `COc1ccc(CNC(=O)c2ccc(-c3cc(-c4nnc(C)o4)ccc3C)cc2)cc1`, the inhibition in [1] turned out to be 0.6%; in [2] it was 2.72%; in assay [3], 3.52%; in [4], 3.37%; in assay [5], 8.26%; in assay [6] it was 6.31%. In addition, the inhibition in assay [7] was 16%; in [8] it was 3.84%; in assay [9], 6%; in assay [10] it was -2.81%.

For the compound `c1ccc(-c2nc3n(c2-c2ccc4c(c2)OCO4)CCC3)nc1`, the inhibition in assay [1] is 2.09%; in assay [2], 1.69%; in assay [3], 0.69%; in [4], -0.12%; in [5] it was 1.12%; in assay [6], 0.76%. In addition, the inhibition in [7] worked out at 0.08%; in assay [8], 0.05%; in assay [9] it was 0.93%; in assay [10] it was 1.9%.

Turning to `CCn1c(-c2nonc2N)nc2c(C#CC(C)(C)O)nc(OC[C@H](N)c3ccccc3)cc21`, the inhibition in [1] turned out to be 4.13%; in assay [2], 6.27%; in assay [3], 3.05%; in assay [4], 5.91%; in assay [5], 6.74%; in [6], 1.23%. The inhibition in [7] is -4.26%; in [8], 0.7%; in assay [9] it was 3.88%; in assay [10] it was 0.42%.

As for `COc1ccc(-c2cc(-c3c[nH]nc3-c3ccccn3)ccn2)cc1`, the inhibition in [1] was -0.69%; in assay [2] it was 4.44%; in assay [3] it was 5.59%; in assay [4], 2.18%; in assay [5] it was 2.66%; in assay [6], 4.34%. Moreover, the inhibition in assay [7] amounted to 11.9%; in assay [8] it was 1.58%; in [9] it was 3.35%; in assay [10], 1.86%.

As to `Clc1ccc(-c2nn3ncccc3c2-c2ccnc(Nc3ccccc3)n2)cc1`, the inhibition in [1] is 2.04%; in assay [2], 2.78%; in assay [3], 15.2%; in assay [4], 3.84%; in assay [5], 18.5%; in assay [6], -6.06%. Also, the inhibition in assay [7] was found to be 11.2%; in assay [8], 0.77%; in [9], 4.09%; in assay [10] it was 3.46%.

`CN1CCC(n2cnc(-c3ccc(F)cc3)c2-c2ccnc(Nc3ccccc3)n2)CC1`: the inhibition was 0.18% in assay [1]; 3.59% in assay [2]; 3.4% in [3]; 2.95% in assay [4]; 4.52% in assay [5]; -0.22% in assay [6]. Also, the inhibition in assay [7] was 7.4%; in assay [8] it was 0.74%; in [9] it was 2.45%; in assay [10] it was -0.03%.

Take `NC(=O)c1sc(-n2cnc3ccc(C(F)(F)F)cc32)cc1OCc1ccccc1Br`: the inhibition in [1] was 0.09%; in assay [2], 2.5%; in assay [3], 2.78%; in assay [4], 2.27%; in [5] it was 3.55%; in assay [6] it was 1.47%. Further, the inhibition in assay [7] is 9.04%; in [8], 0.36%; in assay [9], 0.65%; in assay [10], 4.01%.

Consider `COc1ccc(-c2cc3c(N)ncnc3o2)cc1`, for which the inhibition was -0.57% in [1]; -1.03% in [2]; 3.07% in assay [3]; 2.49% in assay [4]; 2.73% in assay [5]; -0.85% in assay [6]. The inhibition in [7] is 6.1%; in [8] it was -0.17%; in [9], 1.96%; in [10], -0.83%.

With `[O-][S+]1CCN(Cc2ccc(-c3ccc4ncnc(Nc5ccc(OCc6cccc(F)c6)c(Cl)c5)c4c3)o2)CC1`, the inhibition in [1] came to 0.31%; in assay [2] it was 2.12%; in assay [3], 4.55%; in [4], 3.66%; in [5] it was 5.42%; in [6], 2.94%. Further, the inhibition is 11.7% in assay [7], 1.61% in assay [8], 1.32% in assay [9] and 3.52% in assay [10].

As for `FC(F)(F)c1cccc(-c2nn3ncccc3c2-c2ccnc(Nc3ccc4c(c3)OCCO4)n2)c1`, the inhibition in [1] is -1.91%; in [2], 4.21%; in [3], 15.5%; in assay [4], 4.09%; in assay [5], 10.6%; in assay [6], 1.44%. Moreover, the inhibition was determined as 5.7% in [7], 0.31% in assay [8], 0.47% in assay [9] and 1.71% in assay [10].

For the compound `O=S(=O)(CCNCc1ccc(-c2ccc3ncnc(Nc4ccc(OCc5cccc(F)c5)c(Cl)c4)c3c2)o1)c1ccccc1`, the inhibition in assay [1] was -4.14%; in assay [2], 1.85%; in assay [3], 5.02%; in [4], 5.73%; in assay [5], 8.7%; in [6] it was 4.16%. Besides, the inhibition in assay [7] stood at 22.3%; in assay [8] it was 2.38%; in [9] it was 1.4%; in [10], 2.46%.

With `NS(=O)(=O)c1ccc(Nc2ncc(-c3ccccc3)o2)cc1`, the inhibition in [1] is -1.05%; in assay [2], 4.68%; in assay [3], 7.4%; in assay [4], 2.1%; in assay [5], 2.98%; in [6], 4.37%. For the same compound, the inhibition in assay [7] was 18.5%; in assay [8], 1.26%; in assay [9], 3.09%; in assay [10], 5.28%.

For the compound `CCNC(=O)O[C@H]1CN[C@H](C#Cc2cc3ncnc(Nc4ccc(OCc5cccc(F)c5)c(Cl)c4)c3s2)C1`, the inhibition in assay [1] amounted to 0.53%; in assay [2], 4.9%; in assay [3] it was 5.79%; in assay [4], 1.23%; in assay [5] it was 3.88%; in [6], 3.2%. The inhibition in [7] was found to be 10.3%; in [8] it was 1.33%; in assay [9] it was 1.05%; in assay [10], 4.7%.

As for `CCn1c(-c2nonc2N)nc2cnc(Oc3cccc(NC(=O)c4ccc(N(C)C)cc4)c3)cc21`, the inhibition in assay [1] turned out to be 0.64%; in assay [2], 3.07%; in [3] it was 2.35%; in assay [4], 2.52%; in [5], 4.62%; in [6], 6.05%. Also, the inhibition in assay [7] was determined as 6.93%; in [8] it was 0.85%; in [9], 0.38%; in [10], 1.37%.
